Screening data as filed in PubChem.
TDP1 cell CPT = growth inhibition of DT40 Tdp1-/-;hTDP1 cells with camptothecin (screen for TDP1 inhibitors); Potency, µM (highest dose often 46.2 µM), without a hit: top-dose activity change, negative = growth inhibition, hits mostly inhibitors; chicken DT40 Tdp1-/-;hTDP1 cells + 20 nM CPT, ATP luminescence, 48 h; 420,000 tested, 12% active; further: potency means the concentration at half of the fitted maximal effect; on the % scale 0 is the no-effect control and ±100 the full control effect; nearly all actives have a fitted effect of over 55% in size
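Chicken DT40 Tdp1-/- cells stably complemented with human TDP1 were seeded at 400 cells/well in medium containing 20 nM camptothecin, exposed to pin-transferred compounds, and grown at 37 °C for at least 48 hr. Viability was read as ATP luminescence.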
ClpP mod = qHTS Assay for Activators of ClpP; Potency, µM (titrated, usually from 57.5 µM), for the others: top-dose activity change, negative = active; ATP-dependent Clp protease proteolytic subunit (Bacillus subtilis (strain 168)), P80244; 340,000 tested, 1.9% active; purified B. subtilis ClpP, FRET peptide cleavage, 20 min; AID 651965, 2013; active means well fitted falling curve with a large enough effect; inconclusive means small, poorly fitted or top-dose-only effect; inactive means no such curve, though single readings can be large or run the other way; further: potency means the concentration at half of the fitted maximal effect; the source files actives as falling curves though it sought activators and does not explain the sign; nearly all actives have a fitted effect of over 65% in size
Target sequence (P80244 whole entry, looked up): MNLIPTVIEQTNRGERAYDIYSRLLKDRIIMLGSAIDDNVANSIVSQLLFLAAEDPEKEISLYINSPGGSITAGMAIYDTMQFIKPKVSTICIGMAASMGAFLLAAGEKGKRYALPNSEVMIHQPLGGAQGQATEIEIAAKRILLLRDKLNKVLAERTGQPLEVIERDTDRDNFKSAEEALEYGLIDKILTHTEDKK
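FRET quenching reversal measured ClpP activation: 10 microg/mL B. subtilis ClpP at pH 8 with the FRET-FV decapeptide, read at 430 nm after 320 nm excitation. The 20-min minus 0-min signal was scaled between DMSO/no-enzyme wells and ADEP (5.8 microM final).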
DRD3 antagonist = blocks the human D3 dopamine receptor | P35462 | D3R cells, DiscoveRx beta-arrestin luminescence, antagonist mode; hits give low values | max response, negative = inhibition, % | 360,000 tested, 2.5% active; in the data active means max response below about -50%; inconclusive means no clear call, values can overlap the other calls; further: on the % scale 0 is the no-effect control and ±100 the full control effect
Target sequence (P35462 whole entry, looked up): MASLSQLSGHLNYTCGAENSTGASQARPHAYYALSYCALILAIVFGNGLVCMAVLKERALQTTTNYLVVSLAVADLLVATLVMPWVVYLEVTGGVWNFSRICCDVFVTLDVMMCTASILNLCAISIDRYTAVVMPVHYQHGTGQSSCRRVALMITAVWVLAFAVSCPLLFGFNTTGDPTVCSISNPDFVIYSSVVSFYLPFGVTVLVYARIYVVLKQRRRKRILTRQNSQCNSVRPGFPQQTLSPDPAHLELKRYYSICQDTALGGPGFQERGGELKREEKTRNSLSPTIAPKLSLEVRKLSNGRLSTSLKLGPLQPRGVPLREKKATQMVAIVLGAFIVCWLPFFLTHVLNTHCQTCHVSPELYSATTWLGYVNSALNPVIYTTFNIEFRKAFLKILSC
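Cells plated overnight at 1500 cells/well, then exposed to library compounds with dopamine controls for 90 minutes at 37 degrees C. DiscoveRx reagent added for 30–60 minutes at room temperature; luminescence read, quantitative HTS format.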
IL-1B inflam inh = inflammasome signaling inhibition, IL-1 beta readout; THP-1 LPS/ATP IL-1B secretion, AlphaLISA, 16 h; hits give low values; activity change, % at 57.5 µM; 360,000 tested, 4.7% active; AID 743279; in the data active means activity change below about -50%; inconclusive means mostly about -30% to -49%; further: on the % scale 0 is the no-effect control and ±100 the full control effect
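THP-1 cells pretreated 1 hr with compounds (up to 57.5 uM final), then stimulated with LPS (250 ng/mL final) plus ATP (1.25 mM final); secreted IL-1B measured by AlphaLISA after 16 hr, decreased signal indicating inhibition.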
DRD3 agonist = D3 dopamine receptor (human) agonism; D3R DiscoveRx beta-arrestin cells, luminescence, 90 min; P35462; 410,000 tested, 0.58% active; max activation, %; AID 652048; in the data active means max activation above about 30%; further: 0% is about no effect
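Agonist-mode cell screen: cells plated at 1500/well and incubated overnight at 37 °C, then exposed to library compounds for 90 min at 37 °C. Detection reagent was added for 30–60 min at room temperature, and luminescence was read.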
TDP1 cell noCPT = qHTS for Inhibitors of human tyrosyl-DNA phosphodiesterase 1 (TDP1): qHTS in cells in absence of CPT. DT40 Tdp1-/- hTDP1 cells, no CPT, ATP luminescence, 48 h. Potency, µM (doses to about 46.2 µM), without a hit: at the top dose activity change, negative = growth inhibition, most hits filed as inhibitors. 420,000 tested, 15% active. AID 686978, 2013; further: potency means the concentration at half of the fitted maximal effect; on the % scale 0 is the no-effect control and ±100 the full control effect; nearly all actives have a fitted effect of over 55% in size
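Compound effects on proliferation are scored in DT40 Tdp1-/-;hTDP1 cells in the absence of CPT. ATP levels (CellTiter-Glo luminescence) are recorded after a ≥48 hr, 37 °C incubation.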
* = called active by the depositor; ? = inconclusive; nt = not tested or not shown; [ ] = remark or other dose. Hits are enriched below; roughly 21% of the tested compounds scored in any of these assays. Unless noted, the call rests on the fitted dose curve; in most records, active means well fitted inhibition curve with a large enough effect; inconclusive means small, poorly fitted or top-dose-only effect; inactive means flat fitted curve, though single readings scatter.

SMILES | TDP1 cell CPT | ClpP mod | DRD3 antagonist | IL-1B inflam inh | DRD3 agonist | TDP1 cell noCPT
Cc1cccc(CNc2ccc(C(CC(N)=O)NC(=O)c3ccccc3)cc2[N+](=O)[O-])c1 (configuration not stated) | ? | 0.6% | 0.7 | -10.2 | -1.3 | ?
CN1CCN(c2c(F)cc3c(=O)c(C(=O)O)cn4c3c2SCC4)CC1 | 13µM* | 28.2µM* | 20.4 | -3.3 | 2.4 | 11.6µM*
C/C(=N\NC(=O)c1ccc(N)cc1)C1CC1 | 3.3% | -3.6% | -3.2 | -3.6 | 13.7 | 2.4%
O=C(Nc1ccccn1)c1cccc(S(=O)(=O)N2CCCc3ccccc32)c1 | ? | -4.2% | -6.0 | 12.8 | -0.6 | ?
O=C(COc1ccccc1Cl)N1CCN(c2ccc([N+](=O)[O-])c(N3CCCCC3)c2)CC1 | ? | 0.5% | 14.2 | ? | 0.1 | 23.1µM*
COc1ccc(-n2c(-c3ccco3)nc3c(cnn3-c3ccc(C)cc3)c2=O)cc1 | 11.6µM* | ? | 12.9 | -7.1 | 4.6 | 11.6µM*
CC(C)(C)NC(=O)CC1C(=O)NCCN1Cc1c(F)cccc1Cl (configuration not stated) | -10.2% | nt | -10.0 | -12.6 | 1.8 | -1.8%
COc1cccc(NC(=O)COC(=O)c2c3c(nc4ccccc24)CCC(C)C3)c1 (configuration not stated) | 8.2µM* | -3.7% | 33.2 | -0.2 | 52.8* | 9.2µM*
Cc1ccc(-n2cc(CNCC3CC(=O)N(C4CC4)C3)c(-c3cccc(C)c3)n2)cc1 (configuration not stated) | 11.6µM* | -9.5% | 5.2 | -63.9* | -16.2 | 14.6µM*
Cc1cc(C)cc(NC(=O)C(c2ccccc2)N2CCN(CC(=O)NC3CC3)CC2)c1 (configuration not stated) | -18.5% | -0.5% | -22.6 | 7.2 | -12.3 | -30.0%
COc1ccc(C(C(=O)NC2CCCC2)N(C(=O)Cc2cccs2)C2CC2)cc1OC (configuration not stated) | 9.8% | nt | 2.4 | -6.5 | -6.4 | -2.0%
Cc1cc(C(C)(C)C)cc(C)c1CCNC(=O)c1c(C)noc1C | 29.1µM* | 1.2% | -11.1 | -5.0 | -16.6 | 25.9µM*
CCOC(=O)C[C@H]1c2ccccc2S(=O)(=O)N1C1CC1 | ? | 2.7% | 0.4 | 26.3 | 0.2 | -0.2%
CC1(C)SC[C@H](C(=O)Nc2cccc(Cl)c2)N1C=O | -0.9% | -7.8% | 5.8 | -19.8 | 5.6 | 3.6%
CCOC(=O)c1c(NC(=O)C2C3CCC(O3)C2C(=O)O)sc(C)c1-c1ccc(C)cc1 (configuration not stated) | -16.8% | -16.4% | 9.4 | 16.4 | 8.0 | -3.4%
OC1(Cc2cc(-c3ccccc3)no2)CCN(CCCc2ccccc2)CC1 | ? | 1.2% | -75.1* | -29.4 | -7.8 | ?
CCc1nc(SCC(=O)c2ccc(Cl)s2)c2oc3ccccc3c2n1 | -25.9% | -0.9% | 33.0 | 2.1 | 1.6 | -25.1%
Cc1cccc(C(=O)N2CCCCC2CCN2CCCCC2)c1 (configuration not stated) | 3.1% | -0.4% | nt | nt | -8.2 | 1.7%
COc1ccc(CCC(=O)NCc2ccc3c(c2)CCN3C(=O)c2ccc(C)cc2)cc1 | ? | 0.8% | nt | nt | -2.8 | 20.6µM*
CC(=O)c1ccc(Nc2c3c(nc4ccccc24)CCCC3)cc1 | 14.6µM* | -18.1% | 17.4 | -0.1 | -6.2 | 18.4µM*
CN(C(=S)Nc1ccc(SC(F)F)cc1)c1ccc(O)cc1 | ? | 28.6% | -17.2 | -53.6* | -6.4 | ?
O=C(CC1C(=O)NCCN1Cc1ccc(F)c(F)c1)NCCCn1ccnc1 (configuration not stated) | -0.4% | nt | -9.5 | 7.5 | 11.4 | -2.4%
COc1ccc(-c2nc(-c3cccc(C)c3)no2)cc1OC | -17.3% | 25.1µM* | 22.2 | -21.2 | 64.6* | -7.9%
CCOC(=O)N1CCN(c2c(N3CC=C(c4ccccc4)CC3)c(=O)c2=O)CC1 | 20.6µM* | 0.1% | 0.0 | -4.4 | -9.3 | 16.4µM*
Cn1c(/C=C/c2ccccc2)nc2ccccc21 | ? | 4.1% | ? | 19.0 | -5.0 | 16.4µM*
SMILES | TDP1 cell CPT | ClpP mod | DRD3 antagonist | IL-1B inflam inh | DRD3 agonist | TDP1 cell noCPT
COc1ccc(CN2CCc3cc(OC)c(OC)cc3C2)cc1O | ? | -4.3% | -57.6* | -21.9 | -55.8 | ?
CCOc1ccc(/C=N/NC(=O)C2CCCC2)c(OCC)c1 | -24.5% | -1.2% | 9.4 | 21.8 | -0.8 | 13.0%
Cc1ccc(CSc2cn(CC(=O)N3CCCCCC3)c3ccccc23)cc1 | ? | -0.8% | nt | nt | -10.2 | 20.6µM*
NS(=O)(=O)c1ccc(CCNC(=O)CN2C(=O)COc3ccc(S(=O)(=O)N4CCCC4)cc32)cc1 | -6.6% | 0.2% | 1.2 | 5.3 | -0.5 | 4.2%
COc1ccc(NC(=O)N2CCN(c3cccc(C(F)(F)F)c3)CC2)cc1 | 2.06µM* | 0.2% | ? | -0.8 | -3.0 | 7.31µM*
CCC(CC)c1nnc(NC(=O)c2c(C)nn(Cc3ccccc3Cl)c2C)s1 | 23.1µM* | 0.7% | ? | 23.3 | -1.5 | -26.4%
Cc1[nH]nc(Sc2ccccn2)c1[N+](=O)[O-] | 21.8% | 2.1% | 0.0 | 16.9 | 8.3 | -17.0%
CCN(CC)CCNc1ccc(CO)c2sc3ccccc3c(=O)c12 | 0.581µM* | -2.6% | -63.2* | -105.1* | -47.9 | 1.16µM*
COCCNC(=O)C1CCCN(C(=O)Cc2cccc3ccccc23)CC1 (configuration not stated) | 2.4% | 1.4% | -102.4* | 12.6 | -10.7 | -27.2%
Cc1noc(C)c1CSCC(=O)Nc1nc(-c2ccc(F)c(F)c2)cs1 | 23.1µM* | nt | 51.9 | -80.5* | 27.3 | 8.2µM*
COc1ccc(F)cc1-c1cc(C(=O)NCc2ccc(F)cc2)[nH]n1 | ? | -1.3% | -16.3 | -3.0 | -17.2 | -26.7%
CCc1ccc(C(O)c2ncc(-c3ccccc3C(F)(F)F)[nH]2)cc1 (configuration not stated) | 29.1µM* | -12.7% | 0.0 | -3.5 | -11.3 | ?
O=C(c1ccco1)N1CCN(C(c2ccccc2)c2nnnn2Cc2cccs2)CC1 (configuration not stated) | -4.5% | 2.0% | -0.9 | -16.8 | -2.1 | ?
O=C(c1ccc(CSc2nc3ccncc3[nH]2)cc1)N1CCCCCC1 | ? | 1.1% | 8.8 | 48.3 | 6.5 | ?
O=C(CSc1ccccn1)Nc1cccc([N+](=O)[O-])c1 | 1.4% | nt | ? | 35.3 | -4.4 | ?
O=C(NC(CSCc1ccccc1)C(=O)N/N=C/c1ccc(O)cc1O)c1ccc([N+](=O)[O-])cc1 (configuration not stated) | 7.08µM* | -0.2% | 19.7 | 112.5 | 50.1* | 4.47µM*
O=C1c2oc3ccc(F)cc3c(=O)c2C(c2cccc([N+](=O)[O-])c2)N1CCCN1CCOCC1 (configuration not stated) | -7.8% | -8.4% | nt | nt | 6.0 | -17.8%
